One may read the inhibition as the change of the read-out against control, counted positive when it falls.

In assay [1] the target is Cell division control protein 42 homolog (Homo sapiens) (UniProt P60953). The experiment in a line: inhibition of fluorescent GTP binding to constitutively active Cdc42 – biochemical, multiplex bead flow cytometry, Bodipy-FL-GTP, dose response (AID 1333;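 active = fitted half-maximal concentration within the tested dose range, moderate curve steepness, a statistically real signal drop, and little compound fluorescence or tag-binding interference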). Particulars: bead-based flow cytometry; series mostly up to 100 µM.
For assay [2] the target is unchanged. The experiment in a line: inhibition of fluorescent GTP binding to wildtype Cdc42 – biochemical, multiplex bead flow cytometry, Bodipy-FL-GTP, dose response (AID 1334;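 active = fitted half-maximal concentration within the tested range, moderate curve steepness, significant signal drop, and little compound fluorescence or bead-linkage interference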). The following applies: bead-based flow cytometry, Bodipy-FL-GTP binding to GST-Cdc42; at 100 µM (top of the series). A general note: A flow cytometer gives signals particle by particle.
For assay [3], the system named is Ras-related protein Rab-7a (dog), GTP binding. The experiment in a line: blockers of fluorescent GTP binding to Rab7 – biochemical, wildtype, multiplex bead flow cytometry, dose response (AID 1336; call rule not given here). Particulars: bead-based flow cytometry; series mostly up to 100 µM.
Assay [4] addresses Ras-related C3 botulinum toxin substrate 1 (Homo sapiens) (UniProt P63000). The experiment in a line: inhibition of wildtype Rac1 nucleotide loading – biochemical, multiplex bead flow cytometry, dose response (AID 1340;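 active = dose curve with midpoint inside tested range, moderate steepness, plateau gap beyond fit error, low compound glow and bead-link interference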). Particulars: GST-Rac1 beads, Bodipy-FL-GTP binding; at 100 µM (top of the series).
Assay [5] has as its target GTPase HRas (Homo sapiens) (UniProt P01112). The experiment in a line: blockade of GTP loading onto mutant Ras – biochemical, activated mutant, multiplex bead flow cytometry, dose response (AID 1341).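 Also: GST-tagged constitutively activated Ras mutant immobilized on beads and multiplexed with other GTPases.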 Particulars: bead-based flow cytometry, Bodipy-FL-GTP binding; series mostly up to 100 µM.
Assay [6] is described as follows: hit retest on RPL19A-GFP reporter strain – cell-based, S. cerevisiae, flow cytometry, cherry picks, mother/daughter gates, confirmation (AID 2270;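 active = GFP response below 50% of the DMSO control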). The following applies: 3 h, at 10 µM, stronger effect = lower value, 100 = same GFP as DMSO wells.
Assay [7] is described as follows: yeast TOR pathway reporter LAP4-GFP change – cell-based, cherry picks, flow cytometry, mother/daughter gates, confirmation (AID 2271;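 active = GFP response above 150% of the DMSO control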;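 also: ratio of sample to DMSO plate mean so 100% equals DMSO level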). The following applies: S. cerevisiae LAP4-GFP strain, 3 h, at 10 µM, stronger effect = higher value.
Assay [8] in a line: TOR pathway reporter MEP2-GFP, retest of hits – S. cerevisiae, flow cytometry GFP, cherry picks, confirmation (AID 2272;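 active = GFP response above 150% of the DMSO control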;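 also: ratio of well signal to plate DMSO mean so 100% equals DMSO level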). Particulars: S. cerevisiae MEP2-GFP strain, 3 h, at 10 µM, stronger effect = higher value.
Assay [9] is described as follows: yeast AGP1-GFP fluorescence change, single-dose – cell-based, flow cytometry, S. cerevisiae, cherry picks, confirmation (AID 2273;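 active = GFP response above 150% of the DMSO level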;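 also: median GFP channel fluorescence over the whole cell population gate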). The following applies: S. cerevisiae AGP1-GFP strain, 3 h, at 10 µM.
Assay [10] can be described thus: TOR pathway CIT2 reporter hit retest – S. cerevisiae, GFP fusion, cherry picks, mother/daughter gates, confirmation (AID 2274;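 active = GFP response above 150% of the DMSO level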). The following applies: S. cerevisiae CIT2-GFP strain, flow cytometry, 3 h, at 10 µM, stronger effect = higher value.
A short description of assay [11]: interference with biotin-avidin bead interaction – biochemical, flow cytometry, bead-based, counter-screen for RGS protein interaction modulators (AID 1783;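 active = inhibition above 50%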;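 also: median green fluorescence of gated singlet beads compared with DMSO control wells; 0% = DMSO wells and 100% = complete loss of bead fluorescence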). Particulars: streptavidin beads, fluorescein-biotin binding, at 10 µM, stronger effect = higher value.
The target of assay [12] is Guanine nucleotide-binding protein G(o) subunit alpha (Homo sapiens) (UniProt P09471). The experiment in a line: retest of RGS8-Galphao interaction hits – biochemical, multiplexed bead flow cytometry, single concentration, confirmation (AID 1836; in the data active = binding response below about 72% or above about 130%; inactive = in between;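 also: Galphao activated as GDP AlF4 complex before binding bead RGS8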). The following applies: bead-based flow cytometry RGS8-Galphao binding, fluorescence; at 10 µM; actives lie on both sides.
Assay [13] shares this target. The experiment in a line: retest of RGS7-Galphao interaction hits – biochemical, multiplexed bead flow cytometry, single concentration, confirmation (AID 1837; in the data active = response below about 75% or above about 130%; inactive = in between;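 also: fluorescent Galphao activated with GDP and aluminum fluoride binding bead-coupled RGS7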). The following applies: bead-based flow cytometry RGS7-Galphao binding; at 10 µM; actives lie on both sides.
The target in assay [14] is Regulator of G-protein signaling 16 (Homo sapiens) + Guanine nucleotide-binding protein G(o) subunit alpha (Homo sapiens) (UniProt O15492+P09471). The experiment in a line: RGS16 and Galphao interaction regulators – biochemical, single concentration, multiplexed bead flow cytometry, confirmation (AID 1838; in the data active = response below about 74% or above about 130%; inactive = in between;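 also: Galphao activated as the GDP aluminium fluoride complex binding bead-coupled RGS16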). The following applies: bead-based flow cytometry, at 10 µM, actives lie on both sides.

Assay [15] has as its target Guanine nucleotide-binding protein G(o) subunit alpha (Homo sapiens) (UniProt P09471). The experiment in a line: RGS4 and Galphao interaction regulators – biochemical, single concentration, multiplexed bead flow cytometry, confirmation (AID 1840; in the data active = binding response below about 74% or above about 130%; inactive = in between). The following applies: at 10 µM, actives lie on both sides.
Assay [16] deals with Guanine nucleotide-binding protein G(o) subunit alpha (Homo sapiens) + Regulator of G-protein signaling 19 (Homo sapiens) (UniProt P09471+P49795). The experiment in a line: RGS19 interaction with Gαo, hit retest – biochemical, single point, multiplexed bead flow cytometry, confirmation (AID 1841; in the data active = response below about 50% or above about 160%; inactive = in between;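 also: 100% = no compound control and 0% = blank background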). The following applies: bead-based flow cytometry RGS19-Galphao binding; at 10 µM; actives lie on both sides.

Where [17] appears, read: measured here: daughter cell gate.
[18] abbreviates: measured here: mother cell gate.
[19] abbreviates: measured here: daughter cell gate response.
The mark [20] stands for this setting: measured here: mother cell gate response.

For some assays here: Measured potencies and affinities stand elsewhere. The list shows a part of the results. Calls of active or inactive are those of the source.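 The calls were made as follows, unless noted: active = dose-response curve with midpoint inside the tested range, moderate steepness, significant amplitude and little compound fluorescence or bead-attachment interference; inactive = the rest.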

Sequence of Guanine nucleotide-binding protein G(o) subunit alpha (Homo sapiens) (P09471 whole entry, looked up): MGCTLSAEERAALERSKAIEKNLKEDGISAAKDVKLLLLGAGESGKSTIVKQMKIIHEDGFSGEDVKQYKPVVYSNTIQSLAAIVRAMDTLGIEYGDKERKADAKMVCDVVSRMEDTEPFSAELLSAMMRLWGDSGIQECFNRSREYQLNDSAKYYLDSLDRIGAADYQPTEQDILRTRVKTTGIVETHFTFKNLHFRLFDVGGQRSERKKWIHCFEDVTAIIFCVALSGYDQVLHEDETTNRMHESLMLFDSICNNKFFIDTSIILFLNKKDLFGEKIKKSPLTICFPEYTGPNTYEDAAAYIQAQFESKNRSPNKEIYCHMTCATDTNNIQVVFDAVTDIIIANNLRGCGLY
Sequence of Cell division control protein 42 homolog (Homo sapiens) (P60953 whole entry, looked up): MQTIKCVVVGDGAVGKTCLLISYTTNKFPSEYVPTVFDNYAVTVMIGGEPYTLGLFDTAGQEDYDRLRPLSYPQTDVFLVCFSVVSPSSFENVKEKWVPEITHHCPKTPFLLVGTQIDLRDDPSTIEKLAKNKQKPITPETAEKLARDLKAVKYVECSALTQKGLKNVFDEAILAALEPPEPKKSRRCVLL
Sequence of Guanine nucleotide-binding protein G(o) subunit alpha (Homo sapiens) + Regulator of G-protein signaling 19 (Homo sapiens) (P09471 whole entry, looked up): as the sequence (P09471 whole entry, looked up) above
Sequence of Guanine nucleotide-binding protein G(o) subunit alpha (Homo sapiens) + Regulator of G-protein signaling 19 (Homo sapiens) (P49795 whole entry, looked up): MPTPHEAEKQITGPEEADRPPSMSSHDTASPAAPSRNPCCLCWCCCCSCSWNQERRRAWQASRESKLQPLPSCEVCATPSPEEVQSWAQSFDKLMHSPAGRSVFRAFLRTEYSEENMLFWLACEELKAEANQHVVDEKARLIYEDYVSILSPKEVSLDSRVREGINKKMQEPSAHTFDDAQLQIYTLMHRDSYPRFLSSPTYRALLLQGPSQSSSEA
Sequence of Regulator of G-protein signaling 16 (Homo sapiens) + Guanine nucleotide-binding protein G(o) subunit alpha (Homo sapiens) (O15492 whole entry, looked up): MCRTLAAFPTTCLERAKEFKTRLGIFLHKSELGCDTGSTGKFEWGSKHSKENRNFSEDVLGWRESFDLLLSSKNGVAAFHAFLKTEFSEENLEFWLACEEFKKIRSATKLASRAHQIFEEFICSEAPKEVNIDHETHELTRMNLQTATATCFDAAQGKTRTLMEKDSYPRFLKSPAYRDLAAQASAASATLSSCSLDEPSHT
Sequence of Regulator of G-protein signaling 16 (Homo sapiens) + Guanine nucleotide-binding protein G(o) subunit alpha (Homo sapiens) (P09471 whole entry, looked up): as the sequence (P09471 whole entry, looked up) above

For `CCCCN1C(=O)/C(=C\c2ccco2)C(=O)N(CCc2ccccc2)C1=O`, the outcome in assay [1], in assay [3] and in assay [5] was inactive. Moreover, the fluorescence, percent of control (lower = inhibition) in assay [2] came out at 77.8%. This compound also registered a GTP binding signal, raw median fluorescence (lower = inhibition) (MCF (arbitrary fluorescence units)) in assay [4] of 129.

Turning to `Cc1ccc(C)c(OCCn2cc(C(=O)O)c3ccccc32)c1`, the compound was classed as inactive in [1].

As for `CCOCCCn1c(N)c(C(=O)Nc2sc3c(c2C(=O)OC)CCCC3)c2nc3ccccc3nc21`, the result in assay [1], in assay [3] and in assay [5] was inactive. Also, in assay [2], the fluorescence, percent of control (lower = inhibition) was 64.4%. In [4], the GTP binding signal, raw median fluorescence (lower = inhibition) (MCF (arbitrary fluorescence units)) amounted to 127.

In the case of `COCCCn1c(N)c(C(=O)Nc2sc3c(c2C(=O)OC)CCCC3)c2nc3ccccc3nc21`, the outcome in assay [1], in assay [3] and in assay [5] was inactive. Further, the fluorescence, percent of control (lower = inhibition) in [2] is 85.2%. The same compound returned a GTP binding signal, raw median fluorescence (lower = inhibition) (MCF (arbitrary fluorescence units)) in assay [4] of 139.

`C[C@H](O)[C@H]1CC[C@H]2[C@@H]3CCC4=CC(=O)CC[C@]4(C)[C@H]3CC[C@]12C`: the GFP response vs DMSO in [6] was 97.8% (inactive); in [6] (setting [17]) it was 93%; in assay [6] (setting [18]), 99.6%; in [8], 95.7% (inactive). Besides, the results for the GFP response relative to DMSO in [7], in assay [7] (setting [19]) and in [7] (setting [20]) were 117% (inactive), 117% and 120%, respectively. Also, the GFP response, % of DMSO is 93.7% (inactive) in assay [9], 96.5% (inactive) in [10], 89.9% in assay [10] (setting [17]) and 98.7% in assay [10] (setting [18]).

On to `CN1C(=O)N(C)C(=O)C2(Cc3c(ccc4ccccc34)N(C)C2)C1=O`, for which the call in assay [1], in [3] and in assay [5] was inactive. Besides, the fluorescence, percent of control (lower = inhibition) in assay [2] is 34.8%. This compound came in with a GTP binding signal, raw median fluorescence (lower = inhibition) (MCF (arbitrary fluorescence units)) in [4] of 230.

In the case of `O=C(O)c1cn(Cc2ccc(Cl)cc2)c2ccccc12`, the outcome in assay [1], in assay [3] and in [5] was inactive. Further, the fluorescence, percent of control (lower = inhibition) in assay [2] came to 76.5%. Further, the GTP binding signal, raw median fluorescence (lower = inhibition) (MCF (arbitrary fluorescence units)) in assay [4] was 77.6.

As for `O=C1NC(=S)N(Cc2ccco2)C(=O)/C1=C\c1cccs1`, the outcome in assay [1], in assay [3] and in [5] was inactive. Besides, the fluorescence, percent of control (lower = inhibition) in [2] worked out at 54.7%. Moreover, in assay [4], the GTP binding signal, raw median fluorescence (lower = inhibition) (MCF (arbitrary fluorescence units)) turned out to be 167.

Take `COc1ccc(-c2cc(=NCCCCCC(=O)O)c3cc(C)ccc3o2)cc1`: the outcome in [1], in [3] and in assay [5] was inactive. For the same compound, the fluorescence, percent of control (lower = inhibition) in assay [2] came out at 34.9%. This compound returned a GTP binding signal, raw median fluorescence (lower = inhibition) (MCF (arbitrary fluorescence units)) in assay [4] of 132.

Consider `CCn1nc(/C=C/c2ccccc2)nc2c(=O)n(C)c(=O)nc1-2`, for which the call in assay [3] and in [5] was inactive. In assay [4], this compound came in with a GTP binding signal, raw median fluorescence (lower = inhibition) (MCF (arbitrary fluorescence units)) of 195.

Regarding `O=C1CN=C(c2ccccc2F)c2cc(Cl)ccc2N1`, the GFP response vs DMSO in [6] was 99.3% (inactive); in assay [6] (setting [17]), 99%; in [6] (setting [18]), 99.1%; in assay [8] it was 100% (inactive). In addition, the GFP response relative to DMSO is 97.4% (inactive) in assay [7], 98.7% in assay [7] (setting [19]) and 98.3% in [7] (setting [20]). The GFP response, % of DMSO in assay [9] is 98% (inactive); in [10], 107% (inactive); in [10] (setting [17]), 105%; in assay [10] (setting [18]), 111%.

As to `CC(Oc1ccc(-c2ccccc2)cc1)C(=O)O` (centres undefined), the outcome in [1], in [3] and in assay [5] was inactive. Also, the fluorescence, percent of control (lower = inhibition) in assay [2] was determined as 126%. In assay [4], this compound registered a GTP binding signal, raw median fluorescence (lower = inhibition) (MCF (arbitrary fluorescence units)) of 213.

`Cc1cc(C)cc(N2C(=O)NC(=O)/C(=C\C=C\c3ccco3)C2=O)c1`: the result in [1], in [3] and in [5] was inactive. Further, the fluorescence, percent of control (lower = inhibition) in assay [2] was 32.8%. The compound also yielded a GTP binding signal, raw median fluorescence (lower = inhibition) (MCF (arbitrary fluorescence units)) in [4] of 206.

For the compound `Nc1ccc(C(=O)N/N=C2/CN3CCC2CC3)cc1`, in assay [11], the inhibition is -1.4% (inactive). In addition, the figures for the binding response (% of control) in [12] and in assay [15] were 102% (inactive) and 100% (inactive), respectively. The response (percent of control binding) is 98.3% (inactive) in assay [13] and 92.4% (inactive) in [16]. Moreover, in assay [14], the response (% of control binding) was 99.4% (inactive).

Regarding `O=C(O)c1cn(Cc2ccccc2F)c2ccccc12`, the outcome in assay [1], in [3] and in assay [5] was inactive. Further, the fluorescence, percent of control (lower = inhibition) in [2] was 93%. Also, the GTP binding signal, raw median fluorescence (lower = inhibition) (MCF (arbitrary fluorescence units)) in assay [4] amounted to 68.4.

`O=C(O)c1cn(Cc2ccccc2Cl)c2ccccc12`: the result in [1], in [3] and in assay [5] was inactive. In assay [2], the fluorescence, percent of control (lower = inhibition) came out at 64.9%. The compound also gave a GTP binding signal, raw median fluorescence (lower = inhibition) (MCF (arbitrary fluorescence units)) in [4] of 34.1.

On to `Cc1ccc(C)c(OCCCn2cc(C(=O)O)c3ccccc32)c1`, for which the compound was called inactive in assay [1], in assay [3] and in assay [5]. In addition, in assay [2], the fluorescence, percent of control (lower = inhibition) was 61.7%. The GTP binding signal, raw median fluorescence (lower = inhibition) (MCF (arbitrary fluorescence units)) in assay [4] stood at 36.2.

With `O=C(O)c1cn(Cc2ccc(F)cc2)c2ccccc12`, the result in assay [1], in [3] and in [5] was inactive. Moreover, the fluorescence, percent of control (lower = inhibition) in [2] turned out to be 106%. The same compound returned a GTP binding signal, raw median fluorescence (lower = inhibition) (MCF (arbitrary fluorescence units)) in [4] of 91.8.

With `Cc1nn(Cc2ccccc2)c(Cl)c1C(=O)O`, the fluorescence, percent of control (lower = inhibition) in [2] turned out to be 45.4%. In [4], this compound returned a GTP binding signal, raw median fluorescence (lower = inhibition) (MCF (arbitrary fluorescence units)) of 270. Also, the result in assay [5] was inactive.

For the compound `CC[C@@H]1C(=O)OC[C@@H]1Cc1cncn1C`, the GFP response vs DMSO in [6] was 99.5% (inactive); in assay [6] (setting [17]), 98.3%; in [6] (setting [18]) it was 100%; in assay [8] it was 104% (inactive). Moreover, the GFP response relative to DMSO in assay [7] was 102% (inactive); in assay [7] (setting [19]), 101%; in assay [7] (setting [20]), 102%. Also, the GFP response, % of DMSO is 103% (inactive) in assay [9], 99.3% (inactive) in [10], 98.3% in [10] (setting [17]) and 100% in assay [10] (setting [18]).

On to `CC1(C)CC(n2[nH]c(=O)c3c2NC(=O)CSC3c2ccccc2)CCO1` (centres undefined), for which the call in assay [1], in [3] and in [5] was inactive. Further, the fluorescence, percent of control (lower = inhibition) in [2] was 35.5%. Further, the GTP binding signal, raw median fluorescence (lower = inhibition) (MCF (arbitrary fluorescence units)) in [4] amounted to 266.

`Cc1nc2c(=O)n(C)c(=O)nc-2n(C)n1`: the call in [3] and in assay [5] was inactive. In assay [4], this compound had a GTP binding signal, raw median fluorescence (lower = inhibition) (MCF (arbitrary fluorescence units)) of 251.

The values are drawn from PubChem BioAssay.
